The entries come from a sample that favours the strongest signals as a whole.
Experiments:
Assay in all cases: glycan array binding signal (z-score within array); higher = stronger binding
Conditions in all cases: glycan notation: IUPAC condensed, linker removed
GalNAc(a1-3)Gal = target: GalNAc(a1-3)Gal
Outline: (§1)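 Glycan array data were curated from 3228 arrays in the Consortium for Functional Glycomics database and kept only where the protein sequence was available. Glycan names were converted to IUPAC-condensed notation, and columns mapping to the same glycan were averaged. The binding signal is a within-array Z-score, averaged across arrays of the same protein sequence at different concentrations or buffers and across linkers. Negative Z-scores can be read as non-binding.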

GalNAc(a1-3)GalNAc = target: GalNAc(a1-3)GalNAc
Outline: as §1

[1] = target: GalNAc(a1-3)GalNAc(a1-3)Gal(a1-4)Gal(b1-4)GlcNAc
Outline: as §1

[2] = target: GalNAc(a1-3)GalNAc(b1-3)Gal(a1-4)Gal(b1-4)GlcNAc
Outline: as §1

Glc(b1-4)Glc = target: Glc(b1-4)Glc
Outline: as §1

Glc(b1-6)Glc = target: Glc(b1-6)Glc
Outline: as §1

GlcA(b1-3)Gal = target: GlcA(b1-3)Gal
Outline: as §1

[3] = target: GlcA3S(b1-3)Gal(b1-4)GlcNAc(b1-3)Gal(b1-4)Glc
Outline: as §1

[4] = target: GlcNAc(a1-3)Gal(b1-4)GlcNAc
Outline: as §1

[5] = target: GlcNAc(a1-4)Gal(b1-4)GalNAc
Outline: as §1

[6] = target: GlcNAc(a1-4)Gal(b1-4)GlcNAc(b1-3)Gal(b1-4)GlcNAc
Outline: as §1

[7] = target: GlcNAc(a1-4)Gal(b1-4)GlcNAc(b1-3)Gal(b1-4)GlcNAc(b1-3)Gal(b1-4)GlcNAc
Outline: as §1

[8] = target: GlcNAc(b1-2)[GlcNAc(b1-4)]Man(a1-3)[GlcNAc(b1-4)][GlcNAc(b1-2)[GlcNAc(b1-6)]Man(a1-6)]Man(b1-4)GlcNAc(b1-4)[Fuc(a1-6)]GlcNAc
Outline: as §1

[9] = target: GlcNAc(b1-2)[GlcNAc(b1-6)]Man(a1-6)[GlcNAc(b1-2)Man(a1-3)][GlcNAc(b1-4)]Man(b1-4)GlcNAc(b1-4)GlcNAc
Outline: as §1

[10] = target: GlcNAc(b1-3)Gal(b1-4)GlcNAc(b1-3)Gal(b1-4)GlcNAc(b1-2)Man(a1-3)[GlcNAc(b1-3)Gal(b1-4)GlcNAc(b1-3)Gal(b1-4)GlcNAc(b1-2)Man(a1-6)]Man(b1-4)GlcNAc(b1-4)[Fuc(a1-6)]GlcNAc
Outline: as §1

[11] = target: GlcNAc(b1-3)Gal(b1-4)GlcNAc(b1-3)Gal(b1-4)GlcNAc(b1-3)Gal(b1-4)GlcNAc(b1-2)Man(a1-3)[GlcNAc(b1-3)Gal(b1-4)GlcNAc(b1-3)Gal(b1-4)GlcNAc(b1-3)Gal(b1-4)GlcNAc(b1-2)Man(a1-6)]Man(b1-4)GlcNAc(b1-4)GlcNAc
Outline: as §1

[12] = target: GlcNAc(b1-3)Gal(b1-4)GlcNAc(b1-3)Gal(b1-4)GlcNAc(b1-3)Gal(b1-4)GlcNAc(b1-2)Man(a1-3)[GlcNAc(b1-3)Gal(b1-4)GlcNAc(b1-3)Gal(b1-4)GlcNAc(b1-3)Gal(b1-4)GlcNAc(b1-2)Man(a1-6)]Man(b1-4)GlcNAc(b1-4)[Fuc(a1-6)]GlcNAc
Outline: as §1

Kdn(a2-3)Gal(b1-4)GlcNAc = target: Kdn(a2-3)Gal(b1-4)GlcNAc
Outline: as §1

[13] = target: Neu5Ac(a2-3)Gal(b1-3)GalNAc(b1-3)Gal(a1-4)Gal(b1-4)Glc
Outline: as §1

[14] = target: Neu5Ac(a2-3)Gal(b1-3)GalNAc(b1-4)[Neu5Ac(a2-8)Neu5Ac(a2-3)]Gal(b1-4)Glc
Outline: as §1

[15] = target: Neu5Ac(a2-3)Gal(b1-3)[Fuc(a1-4)]GlcNAc(b1-3)Gal(b1-4)[Fuc(a1-3)]GlcNAc
Outline: as §1

[16] = target: Neu5Ac(a2-3)Gal(b1-4)GlcNAc(b1-3)Gal(b1-4)GlcNAc
Outline: as §1

[17] = target: Neu5Ac(a2-3)Gal(b1-4)GlcNAc(b1-3)Gal(b1-4)GlcNAc(b1-3)Gal(b1-4)GlcNAc
Outline: as §1

[18] = target: Neu5Ac(a2-3)Gal6S(b1-4)GlcNAc
Outline: as §1

[19] = target: Neu5Ac(a2-6)Gal(b1-4)GlcNAc(b1-2)Man(a1-3)[Gal(b1-4)GlcNAc(b1-2)Man(a1-6)]Man(b1-4)GlcNAc(b1-4)GlcNAc
Outline: as §1

[20] = target: Neu5Ac(a2-6)Gal(b1-4)GlcNAc(b1-3)Gal(b1-4)GlcNAc(b1-3)Gal(b1-4)GlcNAc(b1-2)Man(a1-3)[Neu5Ac(a2-6)Gal(b1-4)GlcNAc(b1-3)Gal(b1-4)GlcNAc(b1-3)Gal(b1-4)GlcNAc(b1-2)Man(a1-6)]GalNAc
Outline: as §1

[21] = target: Neu5Ac(a2-6)Gal(b1-4)GlcNAc(b1-3)Gal(b1-4)[Fuc(a1-3)]GlcNAc(b1-3)Gal(b1-4)[Fuc(a1-3)]GlcNAc
Outline: as §1

Neu5Ac(b2-6)GalNAc = target: Neu5Ac(b2-6)GalNAc
Outline: as §1

[22] = target: Neu5Ac9Ac(a2-6)Gal(b1-4)GlcNAc
Outline: as §1

B1: HPA (Helix pomatia), Q575S3 (protein)
chain: MWAHLTGLLLICALSLSAAQRAQTGEIDCGSDSSWPKDPSDNPNRDNTREIVKHVTFSPQFCREPKVILSVTTLDAEHTKNLRYEARLKSVSPSGLSASCYSWHDGTIYRMKLSWLAVED
With B1 the “glycan array binding signal (z-score)” value (GalNAc(a1-3)Gal) was 4.18, the “glycan array binding signal (z-score)” value (GalNAc(a1-3)GalNAc) was 4.53 and the “glycan array binding signal (z-score)” value [1] was 5.04. The “glycan array binding signal (z-score)” value [2] was 5.7, the “glycan array binding signal (z-score)” value (Glc(b1-4)Glc) was -0.26 and the “glycan array binding signal (z-score)” value (Glc(b1-6)Glc) was -0.266. For the same binder, the “glycan array binding signal (z-score)” value (GlcA(b1-3)Gal) was -0.262, the “glycan array binding signal (z-score)” value [3] was -0.256 and the “glycan array binding signal (z-score)” value [4] was 4.69. The “glycan array binding signal (z-score)” value [5] was 1.46, the “glycan array binding signal (z-score)” value [6] was 4.37 and the “glycan array binding signal (z-score)” value [7] was 4.21. For the same binder, the “glycan array binding signal (z-score)” value [8] was 0.175, the “glycan array binding signal (z-score)” value [9] was -0.24 and the “glycan array binding signal (z-score)” value [10] was -0.243. For the same binder, the “glycan array binding signal (z-score)” value [11] was -0.257, the “glycan array binding signal (z-score)” value [12] was -0.241 and the “glycan array binding signal (z-score)” value (Kdn(a2-3)Gal(b1-4)GlcNAc) was -0.262. For the same binder, the “glycan array binding signal (z-score)” value [13] was -0.243, the “glycan array binding signal (z-score)” value [14] was -0.245 and the “glycan array binding signal (z-score)” value [15] was -0.209. For the same binder, the “glycan array binding signal (z-score)” value [16] was -0.267, the “glycan array binding signal (z-score)” value [17] was -0.265 and the “glycan array binding signal (z-score)” value [18] was -0.273. For the same binder, the “glycan array binding signal (z-score)” value [19] was -0.261, the “glycan array binding signal (z-score)” value [20] was -0.164 and the “glycan array binding signal (z-score)” value [21] was -0.253. The “glycan array binding signal (z-score)” value (Neu5Ac(b2-6)GalNAc) was -0.269 and the “glycan array binding signal (z-score)” value [22] was -0.274.

— the supplement of paper PMC8728848
